High-throughput results as filed in PubChem BioAssay.
Sampled rows, rich in hits. Any-hit rate of the full collection: about 2.4%.
TMEM16A inh: TMEM16A chloride channel inhibitors, primary screen, cell-based, HTS; Anoctamin-1 (Mus musculus), Q8BHY3; HEK293 TMEM16A/YFP iodide influx fluorescence, ionomycin; normalized B-score (activity score, 25-100; higher = stronger inhibition) at 10 µM; 310,000 tested, 1.2% active; AID 588511, 2011;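 active means ratio plate-corrected score three or more library SD toward inhibition, starting fluorescence score within five deviations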;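 further: score derived from kinetic fluorescence span divided by baseline fluorescence per well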
CHT PAM: CHT positive allosteric modulators, primary screen, cell-based, membrane potential dye, choline EC20 | High affinity choline transporter 1 (Homo sapiens), Q9GZV3 | CHT-expressing cells; active compounds read high; LV-AA mutant CHT in HEK293 cells | B-score at 10 µM | 310,000 tested, 0.49% active;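 active means initial fluorescence not abnormally high and integrated response B-score, plate-corrected, over 3 SD above library mean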
Target sequence (Q9GZV3 whole entry, looked up): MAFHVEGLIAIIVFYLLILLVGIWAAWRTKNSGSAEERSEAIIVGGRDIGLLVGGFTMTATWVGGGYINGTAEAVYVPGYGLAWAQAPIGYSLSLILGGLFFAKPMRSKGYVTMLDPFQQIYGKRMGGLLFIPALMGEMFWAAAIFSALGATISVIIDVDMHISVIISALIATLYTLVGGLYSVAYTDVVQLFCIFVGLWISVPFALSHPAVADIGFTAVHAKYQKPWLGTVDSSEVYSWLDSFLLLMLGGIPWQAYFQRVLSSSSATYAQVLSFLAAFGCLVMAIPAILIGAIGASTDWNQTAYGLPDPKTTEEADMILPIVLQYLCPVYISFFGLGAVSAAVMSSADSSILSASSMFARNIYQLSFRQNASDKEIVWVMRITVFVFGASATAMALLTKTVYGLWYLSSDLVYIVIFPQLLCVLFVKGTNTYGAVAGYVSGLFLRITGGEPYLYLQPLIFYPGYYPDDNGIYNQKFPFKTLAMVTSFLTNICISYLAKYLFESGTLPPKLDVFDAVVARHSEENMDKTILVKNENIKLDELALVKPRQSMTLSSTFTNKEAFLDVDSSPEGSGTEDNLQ
CHT inh: inhibitors of human choline transporter CHT | CHT-expressing cells, membrane potential dye, choline response; active compounds read low | B-score at 10 µM | 310,000 tested, 0.86% active;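 active means B-score over 3 SD under the library average, and starting fluorescence ratio not unusually high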;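 further: choline stimulus applied at its EC90 after an EC20 pre-addition; B-score computed on integrated fluorescence ratio after choline addition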
TMEM16A act: TMEM16A chloride channel activators or potentiators, primary screen, cell-based, HTS; Anoctamin-1 (Mus musculus), Q8BHY3; HEK293 TMEM16A/YFP-H148Q/I152L, iodide quench fluorescence; active compounds read low; B-score at 10 µM; 340,000 tested, 0.3% active;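 active means fluorescence-ratio B-score plate-corrected deviation score at least 3 library SD below zero, with starting fluorescence score within 5 deviations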;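 further: channel opened by trigger with iodide after compound preincubation; score built on the fluorescence ratio of max minus min over baseline; more negative score means more quench and so TMEM16A activation or potentiation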
CHT act confirm: CHT activators, confirmation, cell-based, membrane potential dye, duplicate. CHT-expressing cells, membrane potential dye fluorescence (FDSS); % of choline EC20–EC90 response window; HEK293 expressing CHT LV-AA mutant; choline added at its EC20. 2,500 tested, 91% active. activation, % at 10 µM. shares compounds with CHT PAM;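 active means primary screen active, with duplicate mean activation above negative control mean plus 3 SD, cut at about 11% in these data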
HEK293 MP dye: membrane potential response in parental HEK293 cells, counter-screen for CHT activator project, cell-based, membrane potential dye; shares compounds with CHT PAM; ratio readout change at 10 µM, hits read low; AID 623908, 2012; 2,500 tested, 62% active; membrane potential dye fluorescence (FDSS); measured after EC20 choline addition;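 active means duplicate-averaged ratio beyond 3 SD from buffer wells, up or down, though filed actives are nearly all decreases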
Active calls of the source: *; i = inactive; · = no result given.

SMILES	TMEM16A inh	CHT PAM	CHT inh	TMEM16A act	CHT act confirm	HEK293 MP dye
CN(C)c1ccc(/C=N/NC(=O)C(=O)/C=C2\NC3(CCCC3)Cc3ccccc32)cc1	i	6.68*	i	i	-0.2	i
CCOc1nc(N=C(N)N)nc2c(C)cccc12	i	6.61*	i	i	53.9*	-60.2*
NNC(=O)CN1CCN(c2ncc(C(F)(F)F)cc2Cl)CC1	i	i	i	i	·	·
CC(C)CN(C(=O)CSc1nnc(-c2cccs2)n1N)c1c(N)n(Cc2ccccc2)c(=O)[nH]c1=O	i	6.73*	i	i	26.2*	i
COc1cccc(C(O)c2cnc(C(C)C)n2C)c1 (stereo unspecified)	i	i	i	i	·	·
COc1ccc(C(=O)/C(C#N)=N/Nc2ccccc2[N+](=O)[O-])cc1	i	i	i	i	·	·
CCSc1nc2sc3c(c2c(=O)n1C1CCCCC1)CCN(C)C3	·	·	·	i	·	·
CCOC(=O)c1cn(CC2CC2)c2cc(F)c(F)cc2c1=O	i	8.25*	i	i	58.9*	-66.8*
Cc1[nH]c2ccccc2c1C(=O)CN1CC(C)OC(C)C1 (stereo unspecified)	i	i	i	·	·	·
CCOC(=O)c1cnc2ccc(OCC)cc2c1N1CCN(C)CC1	i	8.37*	i	i	40.7*	-39.6*
O=c1c2cnn(-c3ccccc3)c2nc(-c2cccs2)n1-c1ccc(Br)cc1	i	i	i	i	13.6*	i
Cn1cccc1C(=O)NCC1CCCCC1	i	i	i	i	·	·
COc1ccc(C2=CSC3=NCCN23)cc1F	i	7.18*	i	i	47.3*	-55.2*
CC1CC(NC(=O)N(C)C)N(C)C(=O)N1 (stereo unspecified)	i	i	i	i	·	·
COc1ccccc1CCNC(=O)c1cccc(S(=O)(=O)N2CCc3ccccc3C2)c1	·	·	·	i	·	·
O=C(c1ccco1)N1CCN(c2ccnc3cc(Cl)ccc23)CC1	i	i	i	i	20.5*	-68.4*
COC(=O)c1ccc2nc(Nc3nc4ccc(F)cc4s3)sc2c1	i	i	i	i	·	·
COc1ccc(OC)c(C(=O)COC(=O)COc2ccccc2F)c1	·	·	·	i	·	·
O=C(Nc1nc2ccccc2n1CCN1CCCC1)C1CCCCC1	i	i	i	i	·	·
COc1ccc(NC(=S)NC(C)c2ccncc2)cc1OC (stereo unspecified)	i	i	i	i	18.0*	i
O=C(Cn1c(-c2ccccc2)c[n+]2ccsc12)c1ccc(Br)cc1	i	i	i	i	41.8*	-33.9*
CCN1CCN(c2nc3ccccn3c(=O)c2C=O)CC1	i	i	i	i	56.8*	-51.3*
CCCCN(C)CCNS(=O)(=O)c1ccc2c(c1)n(C)c(=O)c(=O)n2C	i	17.1*	i	i	76.1*	-84.1*
COc1ccc(Nc2nc(-c3cccs3)nc3ccccc23)c(OC)c1	i	7.99*	i	i	9.8*	i
COc1ccc(N2CCN(C(=O)c3cccc(S(=O)(=O)N4CCCc5ccccc54)c3)CC2)cc1	·	·	·	i	·	·
SMILES	TMEM16A inh	CHT PAM	CHT inh	TMEM16A act	CHT act confirm	HEK293 MP dye
COc1cc2c(C(=O)N3CCOCC3)c(CSc3ccccc3)n(C)c2cc1Br	i	i	i	i	·	·
CCN1CCN(C(=S)Nc2ccc3nc(N4CCN(C)CC4)cc(C)c3c2)CC1	i	6.9*	i	i	40.7*	-34.2*
S=c1[nH]nc(-c2ccccn2)n1/N=C/c1cccc2ccccc12	i	i	i	i	·	·
CC(=C\c1ccccc1)/C=C1/SC(=S)N(CCC(=O)O)C1=O	i	i	i	i	·	·
COc1ccc(C(=O)N2CCc3cc(OC)c(OC)cc3C2c2ccc(OC)c(OC)c2)cc1OC (stereo unspecified)	i	i	i	i	·	·
CC(=O)c1cccc(Nc2nc(=O)c3cccnc3s2)c1	i	6.96*	i	i	48.4*	-43.8*
Cc1sc2nc(CN3CCCC3)nc(NCc3ccncc3)c2c1C	i	6.32*	i	i	32.5*	-34*
Cc1cc(N2CCCN(C)CC2)nc2cc(Cl)ccc12	i	i	i	i	35.0*	-49.9*
C/C(=N\NC(=O)c1nn(C)cc1Cl)c1ccncc1	i	i	i	i	·	·
Cc1ccc(S(=O)(=O)N2CCN(c3ncnc4sccc34)CC2)cc1C	·	·	·	i	·	·
NC(N)=Nc1nc(-c2ccccc2)c2cc(F)ccc2n1	i	i	i	i	28.8*	-47.8*
Cc1ccc(OCC(O)Cn2c(=N)n(CCN3CCCCC3)c3ccccc32)cc1 (stereo unspecified)	i	9.58*	i	i	19.5*	i
Nc1c2c(nc3ccn(Cc4ccccc4)c(=O)c13)CCC2	i	6.98*	i	i	54.0*	-50.2*
Cc1cccc(C(=O)NNC(=O)c2ccc(O)cc2)c1	i	i	i	i	·	·
N#C/C(=C\c1c(N2CCCCC2)nc2ccccn2c1=O)C(=O)NC1CCS(=O)(=O)C1 (stereo unspecified)	i	12.8*	i	i	0.4	-62.3*
O=C1c2cnc3ncnn3c2CC2c3ccccc3CCN12 (stereo unspecified)	i	i	i	i	21.2*	-27*
COc1ccc(O)c(/C=N/NS(=O)(=O)c2ccc(C)cc2)c1	i	i	i	i	·	·
CCn1cc(C(=O)OC)c(=O)c2ccc(C)nc21	i	11.6*	i	i	79.5*	-74.6*
CCN1CCN(CCCNC(=O)c2ccc3c(c2)N(Cc2ccccc2)CCS3)CC1	i	i	i	i	·	·
CN1/C(=C/C(=O)CSc2ccccc2C(=O)O)C(C)(C)c2ccccc21	i	i	i	i	·	·
Cc1cc(N2CCN(C)CC2)n2cc(-c3ccc(F)cc3)nc2n1	i	6.86*	i	i	39.4*	-63.8*
COc1ccc(CCN2C(=O)CSC2c2ccc(OC)c(OC)c2)cc1OC (stereo unspecified)	i	i	i	i	·	·
CCON1C(=O)C2(CCCCC2)C(=O)C12C=CCCC2 (stereo unspecified)	·	·	·	i	·	·
